{"source": "PubChem BioAssay AID743171", "about": "(National Center for Advancing Translational Sciences (NCATS), 2013)", "note": "Several values for one entry are separate records, joined by “and”; a condition that tells them apart may be missing. Identical values can stand only once. Records with an inconclusive call do not appear. Activity calls are given as the source filed them. Calls come from the whole dose curve; as a rule, active = well fitted inhibition curve with a large enough effect; inconclusive = small, poorly fitted or top-dose-only effect; inactive = flat fitted curve, though single readings scatter."}
{"molecular_target": "15-hydroxyprostaglandin dehydrogenase [NAD(+)] (Homo sapiens) (UniProt P15428)", "sequence (P15428 whole entry, looked up)": "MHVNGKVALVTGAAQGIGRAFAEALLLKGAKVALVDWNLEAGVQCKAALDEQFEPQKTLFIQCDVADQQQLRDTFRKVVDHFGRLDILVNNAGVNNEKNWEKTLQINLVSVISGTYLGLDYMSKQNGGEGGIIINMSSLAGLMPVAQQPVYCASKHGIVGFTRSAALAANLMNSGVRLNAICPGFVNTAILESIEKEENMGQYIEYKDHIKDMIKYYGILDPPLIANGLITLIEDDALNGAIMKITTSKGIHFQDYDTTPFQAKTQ", "test": "Extended Characterization of HPGD Inhibitors: Activity in Primary Assay (HPGD)", "conditions": "recombinant HPGD, NADH fluorescence, PGE2 substrate", "excerpt": "The central role of HPGD is to inactivate prostaglandins such as prostaglandin E2 (PGE2) or prostaglandin D2 (PGD2). These prostaglandins are involved in a number of processes, including inflammation, differentiation, and cellular signaling, which makes HPGD an important target for pharmacological intervention. Inhibition of 15-PGDH (HPGD) activity was screened by utilizing prostaglandin as an electron donor and NAD+ as an electron acceptor/cofactor. An increase in the fluorescence intensity due to conversion of NAD+ to NADH was used to measure the enzyme activity. All compounds were screened using a qHTS approach, where compounds are assayed using at least seven concentrations to generate concentration-response curves for every compound. Briefly, qHTS uses an inter-plate dilution method where the first plate contains the highest concentration of a set of compounds in DMSO, while subsequent plates contain the same compounds in the same well locations, but at successive lower concentrations. NIH Chemical Genomics Center [NCGC] NIH Molecular Libraries Probe Centers Network [MLPCN] MLPCN Grant: MH084681 Assay Submitter (PI): Structural Genomics Consortium\nThree uL of enzyme (20 nM final concentration) were dispensed to 1536-well Greiner black solid bottom plates. Compounds (23 nL) were transferred via Kalypsys PinTool. The plates were incubated for 15 min at room temperature, and then 1 uL of substrate/cofactor solution (Substrate/cofactor solution: 1 mM NAD+ and 30 uM prostaglandin (Sigma, prostaglandin E2, #P5640)) were added to start the reaction. The plates were immediately transferred to and read 4 times every 30 seconds on a ViewLux High-throughput CCD imager (Perkin-Elmer) using 340 nm excitation and 450 nm emission fluorescence protocol. The fluorescence intensity difference between the last and the first time points, normalized against controls, was used to compute reaction progress."}
{"smiles": "Cc1cc(-c2nnc3n2CCCCC3)c(C)n1-c1ccc(Cl)cc1", "Potency": "38.3 nM (active)"}
{"smiles": "Cc1cc(-c2nnc3n2CCCCC3)c(C)n1-c1cccnc1", "Potency": "271 nM (active)"}
{"smiles": "COc1ccc(-n2c(C)cc(-c3nnc4n3CCCCC4)c2C)cc1", "Potency": "85.7 nM (active)"}
{"smiles": "Cc1cc(-c2nnc3n2CCCCC3)c(C)n1-c1ccc(C(C)(C)C)cc1", "Potency": "85.7 nM (active) and 136 nM (active)"}
{"smiles": "Cc1cccc(-n2cnc3cc(C(=O)N4CCCC(C)C4)ccc32)c1", "note": "(stereo not given)", "Potency": "21.5 nM (active)"}
